DT40 TDP1 no CPT: qHTS for Inhibitors of human tyrosyl-DNA phosphodiesterase 1 (TDP1): qHTS in cells in absence of CPT; DT40 Tdp1-/- hTDP1 cells, no CPT, ATP luminescence, 48 h; Potency, µM (series often up to 46.2 µM), for the others: top-dose activity change, negative = growth inhibition, most hits filed as inhibitors; actives 15% (n = 420,000); AID 686978, 2013; also: nearly all actives have a fitted effect of over 55% in size
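Readout: luminescence from CellTiter-Glo after 30 min in the dark at RT. Cells: DT40 Tdp1-/- with stable hTDP1, 400/well. Exposure: compounds alone, ≥48 hr, 37 °C.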
DT40 TDP1 CPT: qHTS for Inhibitors of human tyrosyl-DNA phosphodiesterase 1 (TDP1): qHTS in cells in presence of CPT; actives 12% (n = 420,000); Potency, µM (titrated, usually from 46.2 µM), for inactives: at the highest dose activity change, negative = growth inhibition, hits mostly inhibitors; chicken DT40 Tdp1-/-;hTDP1 cells + 20 nM CPT, ATP luminescence, 48 h; AID 686979, 2013; also: nearly all actives have a fitted effect of over 55% in size
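Cell growth measured by CellTiter-Glo luminescence after a minimum 48 h, 37 C compound exposure with 20 nM CPT in Tdp1-knockout DT40 cells stably expressing hTDP1, seeded 400/well; qHTS titration format.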
VP16 counter: VP16 counterscreen qHTS for inhibitors of ROR gamma transcriptional activity; Drosophila S2 Gal4-VP16 UAS-luciferase, luminescence, 20 h; Potency, µM (top dose mostly 53.6 µM), for the others: top-dose activity, negative = inhibition, actives largely listed as inhibitors; actives 3.5% (n = 310,000); AID 2546, 2010;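 also: Gal4-VP16 expression switched on by copper sulfate through the metallothionein promoter; nearly all actives have a fitted effect of over 50% in size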
RORg inh: qHTS for inhibitors of ROR gamma transcriptional activity; Drosophila S2 Gal4-RORgamma UAS-luciferase reporter, 20 h; Potency, µM (series often up to 53.6 µM), for the others: at the highest dose activity change, negative = inhibition, hits mostly inhibitors; actives 5.4% (n = 310,000); also: nearly all actives have a fitted effect of over 60% in size
Target sequence (P51450 whole entry, looked up, the tested form may be a part): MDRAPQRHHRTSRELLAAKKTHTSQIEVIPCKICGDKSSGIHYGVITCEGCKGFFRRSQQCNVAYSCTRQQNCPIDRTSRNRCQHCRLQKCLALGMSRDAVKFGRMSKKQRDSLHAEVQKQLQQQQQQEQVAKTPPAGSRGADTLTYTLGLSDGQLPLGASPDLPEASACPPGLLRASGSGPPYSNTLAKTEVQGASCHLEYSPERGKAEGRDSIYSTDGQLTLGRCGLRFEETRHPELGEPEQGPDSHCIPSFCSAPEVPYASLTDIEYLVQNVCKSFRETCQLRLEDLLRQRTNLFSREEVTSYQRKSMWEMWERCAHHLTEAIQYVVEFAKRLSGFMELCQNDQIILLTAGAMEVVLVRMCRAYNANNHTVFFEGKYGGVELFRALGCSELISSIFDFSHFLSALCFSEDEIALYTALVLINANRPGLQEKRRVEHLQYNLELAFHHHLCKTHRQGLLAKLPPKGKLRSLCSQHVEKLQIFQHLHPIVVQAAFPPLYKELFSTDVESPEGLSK
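A Gal4/UAS one-hybrid system in insect cells: metallothionein-promoter Gal4–ROR gamma fusion plus Photinus luciferase reporter. Copper sulfate 700 uM final, 20 hr ambient incubation, luminescent detection after 10 min with reagent.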
TDP1 inh: qHTS Assay for Inhibitors of Tyrosyl-DNA Phosphodiesterase (TDP1); Tyrosyl-DNA phosphodiesterase 1 (Homo sapiens), Q9NUW8; recombinant TDP1, AlphaScreen DNA substrate cleavage; Potency, µM (highest dose often 130 µM), without a hit: top-dose activity change, negative = inhibition, most hits filed as inhibitors; actives 0.28% (n = 350,000); AID 485290, 2010; also: nearly all actives have a fitted effect of over 40% in size
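Signal: AlphaScreen proximity between streptavidin donor and anti-FITC acceptor beads on intact substrate. Reaction: Tdp1 1 nM, substrate 15 nM final, 5 min RT after 15 min compound preincubation.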
Starred values were filed as active, the others as inactive; ? = inconclusive; / = not tested or not shown; [ ] = dose if it differs, or a comment. In the library only some 19% were active in any assay of this set; here they are far more common. Calls follow the shape of the dose curve; as a rule, active = well fitted curve in the direction sought with a large enough effect; inconclusive = small, poorly fitted or top-dose-only effect, or another doubt; inactive = no such curve, though single readings can be large; an effect the other way counts as inactive or inconclusive. % is scaled to controls: 0 for no effect and ±100 for the full control effect; potency is read from the fitted curve at half-maximal effect.

SMILES	DT40 TDP1 no CPT	DT40 TDP1 CPT	VP16 counter	RORg inh	TDP1 inh
O=C(Cn1cc(S(=O)(=O)Cc2ccc(F)cc2)c2ccccc21)NCc1ccccc1Cl	21µM*	?	/	/	5%
O=C(NNC(=O)c1ccc2ccccc2c1O)Nc1ccc(F)cc1	4%	-8%	1%	13%	4%
COc1ccc(-c2nc(N/N=C(\C)c3ccc(O)cc3)c3ccccc3n2)cc1	7.3µM*	21µM*	-9%	-29%	3%
COc1cc(C(=O)Nc2ccc3oc(-c4ccc(C)c(Br)c4)nc3c2)cc(OC)c1OC	8.2µM*	21µM*	/	/	1%[12.3 µM]
CCOc1ccc2nc(NCCNC(=S)NCCCN(C)C)c(C#N)cc2c1	26µM*	?	3%	-21%	-5%
O=C(C[n+]1ccc2ccccc2c1)c1cccc2ccccc12	8.2µM*	13µM*	0%	5%	0%
COCCCNC(=O)Cn1c(=O)n(CC(=O)N2CCCCC2)c(=O)c2sccc21	-4%	4%	-7%	-1%	2%
COc1ccc(S(=O)(=O)/N=C2/C=CC(=O)C(C)=C2C)cc1	1.6µM*	1.8µM*	-4%	-9%	6%
COC(=O)C(C)(C)NC(=O)c1cccs1	-18%	4%	11%	-5%	-2%
C=CC#CC[N+]1(CC#Cc2ccccc2)CCOCC1	-13%	1%	-28%	-6%	5%
O=C(NC(=S)N1CCOCC1)c1cn(-c2ccccc2)nc1-c1ccccc1	?	?	/	/	1%
COc1ccc(CNC(=O)C(OC(=O)c2ccco2)c2ccccc2)cc1 (stereo not drawn)	-22%	15%	1%	35%	/
CC(=O)Nc1ccc(C(=O)/C=C/c2ccco2)cc1	?	21µM*	27%	-27%	/
CCC(C)NC(=O)c1ccccc1NC(=O)c1ccc(CSc2ccccc2)cc1 (stereo not drawn)	?	?	?	-8%	-4%
Cc1ccc(N2CCN(C(=O)c3c(C)oc4ncn(C)c(=O)c34)CC2)c(C)c1	-4%	2%	/	/	3%
CCc1ccccc1Nc1ncnc2c1nc1n2CCCC1	-18%	-14%	/	/	-1%
O=C1NC[C@H](Cc2ccccc2)N(CCc2cccc(F)c2)C1=O	-4%	-14%	1%	7%	-1%
CC(C)[C@H](NC(=O)OC(C)(C)C)c1cc(C(=O)NC2CC2)c(N)s1	4%	-19%	/	/	/
CCCC(=O)NC(c1ccccc1)c1ccc2cccnc2c1O (stereo not drawn)	1.5µM*	3.7µM*	?	?	/
COc1ccc(NC(=O)C/C(C)=N/NC(=O)c2ccncc2)c([N+](=O)[O-])c1	-23%	-14%	-21%	13µM*	9%
Cc1ccc(S(=O)(=O)C(C#N)c2nc3ccccc3nc2N2CCCC2)cc1 (stereo not drawn)	?	-29%	-7%	-32%	2%
Cc1ccc(N2CCN(C(=O)c3c(C)oc4ncn(CC(C)C)c(=O)c34)CC2)c(C)c1	7.3µM*	29µM*	/	/	4%
Cc1ccc(NC(=O)CCC(=O)Nc2ccc(C)cc2)cc1	-2%	-3%	3%	-30%	2%
CC(C)Oc1ccc(S(=O)(=O)N2CCOCC2)cc1NC(=O)C(C)Oc1ccc(F)cc1 (stereo not drawn)	?	?	/	/	0%

Compound activity from PubChem.
